Source: PubChem (National Center for Advancing Translational Sciences (NCATS))
Many of the other results were omitted from the sample, so hits are more common in it than they were.
CHX counter: counter-screen hit for Shiga toxin inhibitors, cycloheximide. 12% of 300,000 active. cell reporter, cycloheximide protein synthesis inhibition counterscreen. max response, %; in the data active = max response mostly above about 13%, no sharp cut-off; inactive = mostly below about 14%; note: read at 38.3 µM for the half of the compounds with a filed dose
SARS PLpro yeast: blocks SARS-CoV papain-like protease in a yeast assay. S. cerevisiae expressing SARS-CoV PLpro, growth rescue. AID 485353. Potency, µM (top dose mostly 32.9 µM), actives largely listed as activators. 0.19% of 330,000 active; note: nearly all actives have a fitted effect of over 55% in size
Shiga inhibitor: blocks Shiga toxin action in Vero cells; Vero cells, Shiga toxin protein synthesis inhibition reporter; inhibition, % at 38.7 µM; 9.2% of 290,000 active; in the data active = inhibition mostly above about 28%, no sharp cut-off; inactive = mostly below about 43%
LmPK inh: blocks Leishmania mexicana pyruvate kinase activity; 0.37% of 290,000 active; Potency, µM (titrated, usually from 57.5 µM), most hits filed as inhibitors; purified LmPK, Kinase-Glo ATP luminescence, 1 h; active = well fitted curve in the direction sought with a large enough effect; inconclusive = small, poorly fitted or top-dose-only effect, or another doubt; inactive = no such curve, though single readings can be large; an effect the other way counts as inactive or inconclusive
Target sequence (Q27686 whole entry, looked up): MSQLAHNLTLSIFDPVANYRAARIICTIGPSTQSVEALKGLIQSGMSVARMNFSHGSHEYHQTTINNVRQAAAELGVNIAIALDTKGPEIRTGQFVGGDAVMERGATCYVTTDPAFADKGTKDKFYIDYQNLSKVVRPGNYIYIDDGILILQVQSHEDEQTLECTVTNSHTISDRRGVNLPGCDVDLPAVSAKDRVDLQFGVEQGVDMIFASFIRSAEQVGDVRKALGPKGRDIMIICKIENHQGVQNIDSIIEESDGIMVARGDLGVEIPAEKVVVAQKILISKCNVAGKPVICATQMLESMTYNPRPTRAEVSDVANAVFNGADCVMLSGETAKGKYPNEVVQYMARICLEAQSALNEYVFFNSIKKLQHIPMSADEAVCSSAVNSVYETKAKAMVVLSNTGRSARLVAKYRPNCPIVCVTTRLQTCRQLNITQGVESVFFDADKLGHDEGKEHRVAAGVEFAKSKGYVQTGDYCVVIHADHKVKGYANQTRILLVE
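0.1 nM LmPK, 0.5 mM PEP, 0.1 mM ADP; 50 mM imidazole pH 7.2, 7 mM MgCl2, 50 mM KCl; 1 h RT. Kinase-Glo luminescence readout, normalized to no-enzyme (full inhibition) and uninhibited wells.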
NS1 function inh: inhibitors of influenza NS1 protein function; Potency, µM (doses to about 46.1 µM); 0.4% of 270,000 active; note: actives are rising curves; nearly all actives have a fitted effect of over 50% in size
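OD600 was taken as the measure of yeast growth restored by compound in an NS1-expressing S. cerevisiae strain. Cells had been washed out of glucose medium and diluted 1:100 into galactose -URA medium, pH 6.0.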
TbPYK inhibitor: inhibitors of Trypanosoma brucei pyruvate kinase | TbPYK enzyme, Kinase-Glo Plus ATP luminescence, 45 min | Q57TT1 | AID 624173 | 0.12% of 410,000 active | Potency, µM (series often up to 76.8 µM), hits mostly inhibitors; active = well fitted curve in the direction sought with a large enough effect; inconclusive = small, poorly fitted or top-dose-only effect, or another doubt; inactive = no such curve, though single readings can be large; an effect the other way counts as inactive or inconclusive; note: nearly all actives have a fitted effect of over 50% in size
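ADP (130 uM final) triggers the TbPYK reaction after compound addition; incubation is 45 min at room temperature. Kinase-Glo Plus is then added and luminescence imaged. Normalized data are fitted to concentration-effect curves.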
Large screens that a line does not name were inactive. Unless noted, calls come from the whole dose curve.

Cc1cccc(-c2nc(CCNC(=O)Cc3ccccc3)cs2)c1	none (no result: CHX counter, SARS PLpro yeast, Shiga inhibitor, LmPK inh, NS1 function inh)
COc1cc(C)ccc1OCCSc1nnc(-c2ccc(C)cc2)o1	none (no result: CHX counter, SARS PLpro yeast, Shiga inhibitor, LmPK inh, NS1 function inh)
CCOc1ccc(NC(=O)COC(=O)c2ccc3c(c2)OCCO3)cc1	none (no result: CHX counter, Shiga inhibitor, LmPK inh, NS1 function inh)
Cc1cccc(NC(=O)Nc2cc(C)on2)c1	CHX counter 39.3, Shiga inhibitor 71.1 (no result: SARS PLpro yeast)
COc1ccc(CN2C(=O)C(CC(=O)NCc3ccco3)CC(C(=O)N(C(C)C)C(C)C)=C2C)cc1 (configuration not stated)	none (no result: CHX counter, SARS PLpro yeast, Shiga inhibitor, LmPK inh, NS1 function inh)
O=C(CSc1ncc(-c2ccc(F)cc2)n1Cc1ccco1)Nc1ccc2c(c1)OCO2	CHX counter 39, Shiga inhibitor 110 (no result: SARS PLpro yeast)
Cc1cccc(N2CCN(CCNC(=O)C3COc4ccccc4C3)CC2)c1C (configuration not stated)	none (no result: CHX counter, SARS PLpro yeast, Shiga inhibitor, LmPK inh, NS1 function inh)
Clc1ccc2nc(CN3CCCc4ccccc43)cn2c1	CHX counter 23, Shiga inhibitor 56
O=C(O/N=C1\CCCc2ccccc21)c1cccs1	CHX counter 35.8, Shiga inhibitor 69.8, LmPK inh inconclusive (no result: NS1 function inh)
O=C(NC1CC1)C1=C[C@H](C2CCCCC2)C[C@H](OCc2ccc(CO)cc2)O1	CHX counter 13, Shiga inhibitor 35
Cc1cccc(Nc2nc(N)nc(CSC(=S)N3CCOCC3)n2)c1	none
COc1ccc2c(=O)c(-c3ccccc3)c(C)oc2c1	Shiga inhibitor 34
O=C(c1ccccc1)N1CCN(C(=O)c2ccc3c(c2)OCCO3)CC1	none (no result: NS1 function inh)
OC(c1cccc(F)c1)c1ncc(-c2ccc(Oc3ccccc3)cc2)[nH]1 (configuration not stated)	none (no result: CHX counter, SARS PLpro yeast, Shiga inhibitor, LmPK inh, NS1 function inh)
CCOC(=O)c1ccc(NC(=O)Nc2ccon2)cc1	CHX counter 31, Shiga inhibitor 66
O=C1CN(C(=O)/C=C/c2ccccc2)CCN1	none
CC(=O)N1CCN(c2ccc(NC(=O)c3ccccc3Cl)cc2)CC1	none
O=C(CCSCCC(=O)NN=Cc1cccc(Cl)c1)NN=Cc1cccc(Cl)c1	none (no result: CHX counter, SARS PLpro yeast, Shiga inhibitor, LmPK inh, NS1 function inh)
Cc1cc(C(=O)COc2ccccc2C(N)=O)c(C)n1CC1CCCO1 (configuration not stated)	CHX counter 26
Clc1cccc(CNCCCSc2ncccn2)c1	none
O=C(O)/C=C/C(=O)Nc1ccc(Oc2ncnc3cc(Cl)ccc23)nc1	CHX counter 26, Shiga inhibitor 58
O=C(Nc1ccc(N2CCCC2)cc1)c1ccc(Cl)cc1Cl	CHX counter 47, Shiga inhibitor 47
Cc1ccc2cc(C3CC(c4cccs4)=NN3S(C)(=O)=O)c(Cl)nc2c1 (configuration not stated)	none
Cc1cc(C)c2c(n1)SCC(=O)N2CC(=O)Nc1c(C)cccc1C	none
O=C(Nc1ccc(N2CCN(C(=O)c3ccccc3)CC2)c(Cl)c1)c1ccco1	none
CC(C)Oc1cccc(C(=O)C2CCCN(C(=O)c3ccoc3)C2)c1 (configuration not stated)	CHX counter 16, Shiga inhibitor 26
CC(C)OCCCN1C(=O)c2[nH]nc(-c3ccccc3O)c2C1c1cccc(OCc2ccccc2)c1 (configuration not stated)	none (no result: CHX counter, SARS PLpro yeast, Shiga inhibitor, LmPK inh, NS1 function inh)
CCNc1nc(NCC)nc(-n2nc(C)cc2C)n1	none
O=C(CNS(=O)(=O)c1ccc(Br)s1)Nc1ccc2c(c1)OCCO2	CHX counter 32
O=C(COc1cc(F)ccc1[N+](=O)[O-])NCC1CCCO1 (configuration not stated)	none (no result: CHX counter, SARS PLpro yeast, Shiga inhibitor, LmPK inh, NS1 function inh)
CCc1nc(NCc2ccccn2)c2oc3ccccc3c2n1	none
Nc1c2c(nc3c1CCC3)CCCC2	none (no result: NS1 function inh)
COc1ccc(C(=O)NNC(=O)c2snnc2C)cc1	Shiga inhibitor 42.1
Cc1csc(SCC(=O)Nc2nnc(C)s2)n1	none
Cc1ccc(C(=O)NCCc2c[nH]c3ccccc23)s1	CHX counter 52, Shiga inhibitor 85
O=C(NC(=S)Nc1ccc(Cl)cn1)C12CC3CC(CC(C3)C1)C2	CHX counter 15 (no result: NS1 function inh)
Fc1ccc(CSc2nsc(SCc3ccc(F)cc3)n2)cc1	none
CCCCC#Cc1ccc2c(c1)COc1c3ccccc3nn1-2	CHX counter 37, Shiga inhibitor 56
COc1cc2c(cc1OC)CN(c1ccc([N+](=O)[O-])cc1Cl)CC2	none
Cc1nc2c([nH]c3ccc(Br)cc32)s1	CHX counter 15, Shiga inhibitor 22
CCOc1ccc(CCNC(=O)c2sc3nc4n(c(=O)c3c2C)CCCC4)cc1	none (no result: CHX counter, SARS PLpro yeast, Shiga inhibitor, LmPK inh, NS1 function inh)
Cn1c(N)c(C(=O)COC(=O)c2cc(-c3ccco3)nc3ccccc23)c(=O)n(Cc2ccccc2)c1=O	NS1 function inh 14µM (no result: TbPYK inhibitor)
NC1=NC(=O)/C(=C\c2ccco2)S1	CHX counter 17
CCOC(=O)c1sc2nc3c(cc2c1N)COC(C)(C)C3	CHX counter 38.0, Shiga inhibitor 28.5
O=C1c2ccccc2CCc2ccccc21	none (no result: CHX counter, SARS PLpro yeast, Shiga inhibitor, LmPK inh, NS1 function inh)
CCCCOc1ccc(C(=O)N/C(=C/C=C/c2ccccc2)C(=O)NC)cc1	CHX counter 10
O=C(Nc1nc2ccccc2[nH]1)c1cc2ccccc2o1	CHX counter 35, Shiga inhibitor 54
c1ccc(-c2nc(NCC3CCCO3)c3oc4ccccc4c3n2)cc1 (configuration not stated)	none
CCN(CC)C(=O)CSc1nc(-c2ccc(C)cc2)nc2c1COC(C)(C)C2	CHX counter 20 (no result: TbPYK inhibitor)
c1ccc(Nc2ccccn2)cc1	CHX counter 17
CCCNC(=O)CS(=O)(=O)c1ccccc1	CHX counter 10
O=C(CC1Sc2ccccc2NC1=O)Nc1cccc(-c2nnc3n2CCCCC3)c1 (configuration not stated)	Shiga inhibitor 97
O=C(Nc1nc(-c2cc3ccccc3oc2=O)cs1)c1ccco1	none
Cc1csc(CNC(=O)c2cc(COc3c(C)cccc3C)on2)n1	none
O=C(Nc1ccc(N2CCOCC2)c(Cl)c1)c1ccco1	CHX counter 34
C/C(=N\Nc1ccccn1)c1ccc(OC(F)F)cc1	Shiga inhibitor 38
Cc1ccc(C(=O)c2cc3ccccc3o2)cc1C	CHX counter 39, Shiga inhibitor 59
CC(=O)N1CCN(S(=O)(=O)c2cccc(C(=O)Nc3ccc(C)cn3)c2)CC1	CHX counter 45, Shiga inhibitor 77
Cc1nc(SCC(=O)Nc2ccc3c(c2)OCO3)c(C#N)c2c1CCCC2	none
CCOC(=O)c1ccccc1NC(=O)C1CC(=O)N(C2CCCCC2)C1 (configuration not stated)	CHX counter 58, Shiga inhibitor 78
O=[N+]([O-])c1ccc(Oc2ccc(-c3cnc4ccccc4n3)cc2[N+](=O)[O-])cc1	CHX counter 21, Shiga inhibitor 40
N#C/C(=C\c1cccnc1)C(=O)NC1CCCCC1	none
